Assay results: PubChem BioAssay (NCI)
About 83,000 compounds went through this panel and 20% of them were active in at least one assay; those are over-represented in the sample as a whole.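 Single-concentration screen, 48 h exposure, 96-well plates. Endpoint: percent growth. Below 10 = active.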 Activity calls are given as the source filed them.

Tests used:
Test in all cases: NCI-60 one-dose screen, 48 h (100 = growth as untreated, 0 = no growth, -100 = all killed)
NCI-H23 lung = conditions: 10 µM unless noted
NCI-H226 lung = conditions: 10 µM unless noted
NCI-H322M lung = conditions: 10 µM unless noted
HOP-62 NSCLC = conditions: 10 µM unless noted
NCI-H460 lung = conditions: 10 µM unless noted
HOP-92 NSCLC = conditions: 10 µM unless noted
NCI-H522 lung = conditions: 10 µM unless noted
A549/ATCC NSCLC = conditions: 10 µM unless noted
786-0 renal = conditions: 10 µM unless noted
DU-145 prostate = conditions: 10 µM unless noted
K-562 leukemia = conditions: 10 µM unless noted
MALME-3M melanoma = conditions: 10 µM unless noted
MDA-MB-231 breast = conditions: 10 µM unless noted
RXF 393 renal = conditions: 10 µM unless noted
SF-268 CNS = conditions: 10 µM unless noted
SF-295 CNS = conditions: 10 µM unless noted
SF-539 CNS = conditions: 10 µM unless noted
M14 melanoma = conditions: 10 µM unless noted
COLO 205 colon = conditions: 10 µM unless noted
UACC-257 melanoma = conditions: 10 µM

Measured: growth

Cn1c(=O)c2c(nc3n2CCN(CCc2ccc(OCCN4CCOCC4)cc2)C3)n(C)c1=O
inactive: NCI-H23 lung 101% | NCI-H226 lung 100% | NCI-H322M lung 100% | HOP-62 NSCLC 106% | NCI-H460 lung 107% | HOP-92 NSCLC 96.6% | NCI-H522 lung 94.2% | A549/ATCC NSCLC 99.4% | 786-0 renal 99.6% | DU-145 prostate 109% | K-562 leukemia 109% | MALME-3M melanoma 106% | MDA-MB-231 breast 104% | RXF 393 renal 111% | SF-268 CNS 105% | SF-295 CNS 106% | SF-539 CNS 109% | M14 melanoma 105%

COC(=O)C(CC(=O)c1ccc(-c2ccccc2)cc1)c1ccccc1 (stereo unspecified)
active: NCI-H522 lung -0.151%
inactive: NCI-H23 lung 76.6% | NCI-H226 lung 63.3% | NCI-H322M lung 96.8% | HOP-62 NSCLC 75.1% | NCI-H460 lung 90% | HOP-92 NSCLC 68.3% | A549/ATCC NSCLC 76.6% | 786-0 renal 28.7% | COLO 205 colon 36.7% | DU-145 prostate 72.7% | K-562 leukemia 20.6% | MDA-MB-231 breast 66.3% | RXF 393 renal 56.5% | SF-268 CNS 88.7% | SF-295 CNS 58.6% | SF-539 CNS 34.7% | UACC-257 melanoma 66.7%

CCN(CC)c1cc(/C=C/c2ccc(OC)c(OC)c2)nc2cc(F)c(F)cc12
inactive: NCI-H226 lung 24.6% | NCI-H322M lung 90.9% | NCI-H460 lung 84.9% | NCI-H522 lung 33.9% | A549/ATCC NSCLC 64.8% | COLO 205 colon 105% | DU-145 prostate 71.8% | UACC-257 melanoma 87.7% | M14 melanoma 74.6%
active: NCI-H23 lung -2.87% | HOP-62 NSCLC -78.8% | HOP-92 NSCLC -53.2% | 786-0 renal -18.7% | MALME-3M melanoma 4.61% | MDA-MB-231 breast 8.74% | RXF 393 renal -58.7% | SF-268 CNS 7.33% | SF-295 CNS -66% | SF-539 CNS 4.7%

COc1ccc2c(c1)C(=O)/C(=C/c1ccc(O)cc1)O2
inactive: NCI-H23 lung 93.9% | NCI-H226 lung 78.2% | NCI-H322M lung 86.6% | HOP-62 NSCLC 90.8% | NCI-H460 lung 91.2% | A549/ATCC NSCLC 91.8% | 786-0 renal 101% | DU-145 prostate 109% | K-562 leukemia 59.7% | MALME-3M melanoma 71.2% | MDA-MB-231 breast 78.5% | SF-268 CNS 97.9% | SF-295 CNS 98.1% | SF-539 CNS 80.2% | UACC-257 melanoma 86.7%
active: HOP-92 NSCLC -40% | NCI-H522 lung -97.9% | RXF 393 renal -59.9%

Nc1c(C(=O)Nc2ccccc2)sc2nc3c(cc12)CN(Cc1ccccc1)CC3
inactive: NCI-H23 lung 79.1% | NCI-H226 lung 45.2% | NCI-H322M lung 50% | HOP-62 NSCLC 52.1% | NCI-H460 lung 32.8% | HOP-92 NSCLC 20.2% | NCI-H522 lung 80.2% | A549/ATCC NSCLC 54.2% | 786-0 renal 28.8% | COLO 205 colon 97.8% | DU-145 prostate 58.9% | K-562 leukemia 61.1% | MDA-MB-231 breast 42.6% | RXF 393 renal 49.9% | SF-268 CNS 48.8% | SF-295 CNS 66.4% | SF-539 CNS 12.6% | UACC-257 melanoma 74% | M14 melanoma 82.2%

O=C(O)c1cn(C2CC2)c2cc(N3CCN(S(=O)(=O)c4ccc(Cl)c(Cl)c4)CC3)c(F)cc2c1=O
active: NCI-H23 lung 1.76% | NCI-H460 lung 5.77% | NCI-H522 lung -21.4% | A549/ATCC NSCLC 6.02% | MALME-3M melanoma -1.09% | SF-295 CNS -7.27% | UACC-257 melanoma 8.87%
inactive: NCI-H226 lung 41.4% | NCI-H322M lung 21.3% | HOP-62 NSCLC 15.2% | HOP-92 NSCLC 12.2% | 786-0 renal 27.8% | DU-145 prostate 17.2% | K-562 leukemia 16.9% | MDA-MB-231 breast 36.6% | RXF 393 renal 29.1% | SF-268 CNS 19.6% | SF-539 CNS 11.4% | M14 melanoma 18.5%

NS(=O)(=O)c1ccc(CN2C(=O)c3cccc4cccc(c34)C2=O)cc1
inactive: NCI-H23 lung 107% | NCI-H226 lung 86.1% | NCI-H322M lung 93% | HOP-62 NSCLC 81.8% | NCI-H460 lung 110% | HOP-92 NSCLC 82.7% | NCI-H522 lung 89.9% | A549/ATCC NSCLC 92.1% | 786-0 renal 99.2% | DU-145 prostate 105% | K-562 leukemia 96% | MALME-3M melanoma 112% | MDA-MB-231 breast 94.3% | RXF 393 renal 97.6% | SF-268 CNS 92.4% | SF-295 CNS 110% | SF-539 CNS 88.8% | UACC-257 melanoma 103% | M14 melanoma 105%

CC1=NN2C(=NC3=C(CCC/C3=C\c3ccc(Cl)cc3)C2c2ccc(Cl)cc2)S1 (stereo unspecified)
inactive: NCI-H23 lung 97.8% | NCI-H226 lung 101% | NCI-H322M lung 104% | HOP-62 NSCLC 115% | NCI-H460 lung 101% | HOP-92 NSCLC 77.9% | NCI-H522 lung 83.3% | A549/ATCC NSCLC 87% | 786-0 renal 97.2% | COLO 205 colon 109% | DU-145 prostate 101% | K-562 leukemia 100% | MDA-MB-231 breast 109% | RXF 393 renal 106% | SF-268 CNS 98.6% | SF-295 CNS 102% | SF-539 CNS 102% | UACC-257 melanoma 106% | M14 melanoma 92.3%

c1cc(-c2ccc3c(c2)OCO3)n2nccc2n1
inactive: NCI-H23 lung 104% | NCI-H226 lung 83% | NCI-H322M lung 99.3% | HOP-62 NSCLC 108% | NCI-H460 lung 101% | HOP-92 NSCLC 83.9% | NCI-H522 lung 89.7% | A549/ATCC NSCLC 99.2% | 786-0 renal 101% | DU-145 prostate 106% | K-562 leukemia 102% | MALME-3M melanoma 104% | MDA-MB-231 breast 106% | RXF 393 renal 96.4% | SF-268 CNS 104% | SF-295 CNS 99.9% | SF-539 CNS 89.1% | UACC-257 melanoma 103% | M14 melanoma 109%

CC(=O)C1CCC(C)=CC1=O (stereo unspecified)
inactive: NCI-H23 lung 102% | NCI-H226 lung 104% | NCI-H322M lung 85.8% | HOP-62 NSCLC 111% | NCI-H460 lung 106% | HOP-92 NSCLC 96.9% | NCI-H522 lung 89.7% | A549/ATCC NSCLC 98.3% | 786-0 renal 91.8% | COLO 205 colon 116% | DU-145 prostate 114% | MALME-3M melanoma 93.4% | MDA-MB-231 breast 104% | RXF 393 renal 113% | SF-268 CNS 99.1% | SF-295 CNS 101% | SF-539 CNS 99.6% | UACC-257 melanoma 92.8% | M14 melanoma 97.5%

COc1ccc([N+](=O)[O-])c(/C=C/C(=O)c2ccccn2)c1
inactive: NCI-H23 lung 91.3% | NCI-H226 lung 84.2% | NCI-H322M lung 83.4% | HOP-62 NSCLC 78.5% | NCI-H460 lung 89.4% | HOP-92 NSCLC 66.9% | NCI-H522 lung 90.1% | A549/ATCC NSCLC 87.8% | 786-0 renal 93.4% | DU-145 prostate 28.5% | K-562 leukemia 21% | MALME-3M melanoma 91% | MDA-MB-231 breast 86.2% | RXF 393 renal 74.1% | SF-268 CNS 89.1% | SF-295 CNS 133% | SF-539 CNS 95.2% | UACC-257 melanoma 96.9% | M14 melanoma 104%

CCCCC(N)(C(=O)O)C1CCCC1 (stereo unspecified)
inactive: NCI-H23 lung 106% | NCI-H226 lung 101% | NCI-H322M lung 101% | HOP-62 NSCLC 112% | NCI-H460 lung 107% | HOP-92 NSCLC 102% | NCI-H522 lung 102% | A549/ATCC NSCLC 94.4% | 786-0 renal 96% | COLO 205 colon 123% | DU-145 prostate 122% | MALME-3M melanoma 127% | MDA-MB-231 breast 105% | RXF 393 renal 106% | SF-268 CNS 107% | SF-295 CNS 98.8% | SF-539 CNS 96.7% | UACC-257 melanoma 87.2% | M14 melanoma 107%

Cc1ccc(C2=NN(c3ccc(S(N)(=O)=O)cc3)C(c3cn(-c4ccccc4)nc3-c3ccccc3)C2)cc1 (stereo unspecified)
inactive: NCI-H23 lung 93.8% | NCI-H226 lung 97.8% | NCI-H322M lung 101% | HOP-62 NSCLC 105% | NCI-H460 lung 38.9% | HOP-92 NSCLC 27.7% | NCI-H522 lung 75.2% | A549/ATCC NSCLC 65% | 786-0 renal 109% | COLO 205 colon 101% | DU-145 prostate 65.7% | K-562 leukemia 21.9% | MDA-MB-231 breast 82.7% | RXF 393 renal 95.8% | SF-268 CNS 42.7% | SF-295 CNS 104% | SF-539 CNS 112% | UACC-257 melanoma 98.8% | M14 melanoma 96.1%

COc1ccc(-c2nc3sccn3c2-c2ccnc(NCCCNS(=O)(=O)c3ccc(C)cc3)n2)cc1
inactive: NCI-H23 lung 26.6% | NCI-H226 lung 13.7% | NCI-H322M lung 65% | HOP-62 NSCLC 86.5% | NCI-H460 lung 40% | HOP-92 NSCLC 67.5% | NCI-H522 lung 21.4% | A549/ATCC NSCLC 38.8% | 786-0 renal 43.6% | DU-145 prostate 34.1% | K-562 leukemia 19.9% | MALME-3M melanoma 54.7% | MDA-MB-231 breast 23.5% | RXF 393 renal 34.6% | SF-268 CNS 38.1% | SF-295 CNS 21.4% | SF-539 CNS 56.9% | UACC-257 melanoma 40% | M14 melanoma 23.2%

CCCCCC(=O)OCc1ccccc1
inactive: NCI-H23 lung 102% | NCI-H226 lung 103% | NCI-H322M lung 102% | HOP-62 NSCLC 97% | NCI-H460 lung 109% | HOP-92 NSCLC 96.3% | NCI-H522 lung 85.7% | A549/ATCC NSCLC 106% | 786-0 renal 96.9% | DU-145 prostate 103% | K-562 leukemia 84.9% | MALME-3M melanoma 85.9% | MDA-MB-231 breast 109% | RXF 393 renal 105% | SF-268 CNS 97.2% | SF-295 CNS 99.8% | SF-539 CNS 98.8% | UACC-257 melanoma 96.8% | M14 melanoma 94.9%

Nc1nc(-c2ccccc2)cs1
inactive: NCI-H23 lung 111% | NCI-H226 lung 93.3% | NCI-H322M lung 109% | HOP-62 NSCLC 97% | NCI-H460 lung 109% | HOP-92 NSCLC 101% | NCI-H522 lung 102% | A549/ATCC NSCLC 95.6% | 786-0 renal 105% | COLO 205 colon 108% | DU-145 prostate 104% | K-562 leukemia 114% | MDA-MB-231 breast 104% | RXF 393 renal 120% | SF-268 CNS 96.4% | SF-295 CNS 104% | SF-539 CNS 99.1% | UACC-257 melanoma 98.5% | M14 melanoma 97.2%
